From publication PMC8384837, “Expanding the binding specificity for RNA recognition by a PUF domain”
Residue numbers refer to the chain shown, from its start.

How the values were obtained:
Assay in all cases: yeast three-hybrid, YBZ-1, SC-Leu-His + 0.5 mM 3-AT, 4 days
Conditions in all cases: tags: N-Gal4 AD-HA kept; label: inside an RPR1-promoter hybrid RNA with tandem MS2 sites; ssRNA
[1] = target: PUM1 PUF domain R5-KSL (Homo sapiens, UniProt Q14671 828-1176, C1007K;R1008S;Q1011L)
In short: (§1)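 The interaction score is the log change in how often each variant appears, from input to selection. Frequencies came from PCR-amplified, Illumina-sequenced repeat regions of Pumilio-1 PUF domain libraries grown in strain YBZ-1 (LexA–MS2 coat fusion, HIS3 reporter) alongside matching RNA elements. Input plates were SC-Leu and selection plates were SC-Leu-His + 0.5 mM 3-AT, each for four days, and the log2 calculation used a pseudocount of 1 where a variant was absent.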

[2] = target: PUM1 PUF domain R5-PRG (Homo sapiens, UniProt Q14671 828-1176, C1007P;Q1011G)
In short: as §1

[3] = target: PUM1 PUF domain R5-RRV (Homo sapiens, UniProt Q14671 828-1176, C1007R;Q1011V)
In short: as §1

[4] = target: PUM1 PUF domain R1-RSV (Homo sapiens, UniProt Q14671 828-1176, S863R;R864S;Q867V)
In short: as §1

[5] = target: PUM1 PUF domain R1-GLQ (Homo sapiens, UniProt Q14671 828-1176, S863G;R864L)
In short: as §1

[6] = target: T1, PUM1 PUF domain R6-FWL (Homo sapiens, UniProt Q14671 828-1176, N1043F;Y1044W;Q1047L)
T1 sequence: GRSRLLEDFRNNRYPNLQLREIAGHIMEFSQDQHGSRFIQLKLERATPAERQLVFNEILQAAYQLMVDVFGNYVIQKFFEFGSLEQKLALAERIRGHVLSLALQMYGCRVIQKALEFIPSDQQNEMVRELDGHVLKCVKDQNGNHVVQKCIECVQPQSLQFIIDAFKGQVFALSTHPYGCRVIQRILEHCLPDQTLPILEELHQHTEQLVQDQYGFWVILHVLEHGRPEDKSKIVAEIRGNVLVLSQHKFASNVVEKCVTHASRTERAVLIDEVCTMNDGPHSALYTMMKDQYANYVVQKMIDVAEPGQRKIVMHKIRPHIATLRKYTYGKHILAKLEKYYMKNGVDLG
In short: as §1

[7] = target: PUM1 PUF domain R7-GRR (Homo sapiens, UniProt Q14671 828-1176, S1079G;N1080R;E1083R)
In short: as §1

[8] = target: PUM1 PUF domain R4-CFP (Homo sapiens, UniProt Q14671 828-1176, N971C;H972F;Q975P)
In short: as §1

[9] = target: PUM1 PUF domain R4-LNA (Homo sapiens, UniProt Q14671 828-1176, N971L;H972N;Q975A)
In short: as §1

[10] = target: PUM1 PUF domain R7-GSK (Homo sapiens, UniProt Q14671 828-1176, S1079G;N1080S;E1083K)
In short: as §1

[11] = target: PUM1 PUF domain R8-LYA (Homo sapiens, UniProt Q14671 828-1176, N1122L;Q1126A)
In short: as §1

[12] = target: PUM1 PUF domain R5-KPL (Homo sapiens, UniProt Q14671 828-1176, C1007K;R1008P;Q1011L)
In short: as §1

[13] = target: PUM1 PUF domain R3-VHW (Homo sapiens, UniProt Q14671 828-1176, C935V;R936H;Q939W)
In short: as §1

[14] = target: PUM1 PUF domain R3-VWF (Homo sapiens, UniProt Q14671 828-1176, C935V;R936W;Q939F)
In short: as §1

[15] = target: T2, PUM1 PUF domain R6-HRK (Homo sapiens, UniProt Q14671 828-1176, N1043H;Y1044R;Q1047K)
T2 sequence: T1 sequence with F216H, W217R, L220K
In short: as §1

[16] = target: PUM1 PUF domain R3-CRH (Homo sapiens, UniProt Q14671 828-1176, Q939H)
In short: as §1

[17] = target: PUM1 PUF domain R1-KLM (Homo sapiens, UniProt Q14671 828-1176, S863K;R864L;Q867M)
In short: as §1

[18] = target: PUM1 PUF domain R5-RHH (Homo sapiens, UniProt Q14671 828-1176, C1007R;R1008H;Q1011H)
In short: as §1

[19] = target: PUM1 PUF domain R5-SAP (Homo sapiens, UniProt Q14671 828-1176, C1007S;R1008A;Q1011P)
In short: as §1

[20] = target: PUM1 PUF domain R3-RAS (Homo sapiens, UniProt Q14671 828-1176, C935R;R936A;Q939S)
In short: as §1

PUM1 PUF domain R1-KLM, sequence (Q14671 828-1176 S863K/R864L/Q867M): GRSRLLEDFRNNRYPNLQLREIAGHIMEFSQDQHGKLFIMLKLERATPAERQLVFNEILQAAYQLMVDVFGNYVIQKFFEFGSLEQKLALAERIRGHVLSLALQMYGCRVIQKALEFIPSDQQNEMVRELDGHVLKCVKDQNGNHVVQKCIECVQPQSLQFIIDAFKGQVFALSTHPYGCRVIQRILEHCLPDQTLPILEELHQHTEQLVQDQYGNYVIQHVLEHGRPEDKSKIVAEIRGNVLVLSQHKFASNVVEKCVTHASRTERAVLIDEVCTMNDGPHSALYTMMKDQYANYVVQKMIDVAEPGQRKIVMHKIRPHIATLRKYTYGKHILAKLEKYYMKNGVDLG
PUM1 PUF domain R5-SAP, sequence (Q14671 828-1176 C1007S/R1008A/Q1011P): as the sequence (Q14671 828-1176 S863K/R864L/Q867M) above, with K36S, L37R, M40Q, C180S, R181A, Q184P counted along it
PUM1 PUF domain R5-KPL, sequence (Q14671 828-1176 C1007K/R1008P/Q1011L): as the sequence (Q14671 828-1176 S863K/R864L/Q867M) above, with K36S, L37R, M40Q, C180K, R181P, Q184L counted along it
PUM1 PUF domain R5-RHH, sequence (Q14671 828-1176 C1007R/R1008H/Q1011H): as the sequence (Q14671 828-1176 S863K/R864L/Q867M) above, with K36S, L37R, M40Q, C180R, R181H, Q184H counted along it
PUM1 PUF domain R7-GSK, sequence (Q14671 828-1176 S1079G/N1080S/E1083K): as the sequence (Q14671 828-1176 S863K/R864L/Q867M) above, with K36S, L37R, M40Q, S252G, N253S, E256K counted along it
PUM1 PUF domain R3-RAS, sequence (Q14671 828-1176 C935R/R936A/Q939S): as the sequence (Q14671 828-1176 S863K/R864L/Q867M) above, with K36S, L37R, M40Q, C108R, R109A, Q112S counted along it

## GGCUAGAACUAGUGGAUCCCCCGGCGCCCGGCGGCUCGAGCCCGGGUAAGUGUUAAUAGUCUGCAUGCCGCCGGGCGCCAUGCCUGCAGGUCGACUCUAGAAAACAUG
[1]
  binding signal: 3.78 log2 enrichment (interaction score)
[2]
  binding signal: 3.9 log2 enrichment (interaction score)
[3]
  binding signal: 4.92 log2 enrichment (interaction score)

## GGCUAGAACUAGUGGAUCCCCCGGCGCCCGGCGGCUCGAGCCCGGGUAAGUGUAAAUUGUCUGCAUGCCGCCGGGCGCCAUGCCUGCAGGUCGACUCUAGAAAACAUG
[4]
  binding signal: 2.17 log2 enrichment (interaction score)
[5]
  binding signal: 2.93 log2 enrichment (interaction score)

## GGCUAGAACUAGUGGAUCCCCCGGCGCCCGGCGGCUCGAGCCCGGGUAAGUGAAAAUAGUCUGCAUGCCGCCGGGCGCCAUGCCUGCAGGUCGACUCUAGAAAACAUG
[6]
  binding signal: 5.88 log2 enrichment (interaction score)

## GGCUAGAACUAGUGGAUCCCCCGGCGCCCGGCGGCUCGAGCCCGGGUAAGUCUAAAUAGUCUGCAUGCCGCCGGGCGCCAUGCCUGCAGGUCGACUCUAGAAAACAUG
[7]
  binding signal: 2.81 log2 enrichment (interaction score)

## GGCUAGAACUAGUGGAUCCCCCGGCGCCCGGCGGCUCGAGCCCGGGUAAGUGUAUAUAGUCUGCAUGCCGCCGGGCGCCAUGCCUGCAGGUCGACUCUAGAAAACAUG
[8]
  binding signal: 6.56 log2 enrichment (interaction score)
[9]
  binding signal: 2.84 log2 enrichment (interaction score)

## GGCUAGAACUAGUGGAUCCCCCGGCGCCCGGCGGCUCGAGCCCGGGUAAGUUUAAAUAGUCUGCAUGCCGCCGGGCGCCAUGCCUGCAGGUCGACUCUAGAAAACAUG
[7]
  binding signal: 5.06 log2 enrichment (interaction score)
[10]
  binding signal: 4.61 log2 enrichment (interaction score)

## GGCUAGAACUAGUGGAUCCCCCGGCGCCCGGCGGCUCGAGCCCGGGUAAGCGUAAAUAGUCUGCAUGCCGCCGGGCGCCAUGCCUGCAGGUCGACUCUAGAAAACAUG
[11]
  binding signal: 2.77 log2 enrichment (interaction score)

## GGCUAGAACUAGUGGAUCCCCCGGCGCCCGGCGGCUCGAGCCCGGGUAAGUGUCAAUAGUCUGCAUGCCGCCGGGCGCCAUGCCUGCAGGUCGACUCUAGAAAACAUG
[12]
  binding signal: 4.18 log2 enrichment (interaction score)
[1]
  binding signal: 3.79 log2 enrichment (interaction score)
[2]
  binding signal: 1.67 log2 enrichment (interaction score)
[3]
  binding signal: 4.84 log2 enrichment (interaction score)

## GGCUAGAACUAGUGGAUCCCCCGGCGCCCGGCGGCUCGAGCCCGGGUAAGUGUACAUAGUCUGCAUGCCGCCGGGCGCCAUGCCUGCAGGUCGACUCUAGAAAACAUG
[8]
  binding signal: 2.19 log2 enrichment (interaction score)

## GGCUAGAACUAGUGGAUCCCCCGGCGCCCGGCGGCUCGAGCCCGGGUAAGUGUAAAUAGUCUGCAUGCCGCCGGGCGCCAUGCCUGCAGGUCGACUCUAGAAAACAUG
[13]
  binding signal: 3.99 log2 enrichment (interaction score)
[14]
  binding signal: 5.2 log2 enrichment (interaction score)
[1]
  binding signal: 0.96 log2 enrichment (interaction score)
[8]
  binding signal: 5.06 log2 enrichment (interaction score)
[11]
  binding signal: 1.25 log2 enrichment (interaction score)
[15]
  binding signal: 2.98 log2 enrichment (interaction score)
[6]
  binding signal: 5.31 log2 enrichment (interaction score)
[16]
  binding signal: 3.86 log2 enrichment (interaction score)
[2]
  binding signal: 3.3 log2 enrichment (interaction score)
[3]
  binding signal: 2.01 log2 enrichment (interaction score)

## GGCUAGAACUAGUGGAUCCCCCGGCGCCCGGCGGCUCGAGCCCGGGUAAGUGUAAAUGGUCUGCAUGCCGCCGGGCGCCAUGCCUGCAGGUCGACUCUAGAAAACAUG
[17]
  binding signal: 0.59 log2 enrichment (interaction score)

## GGCUAGAACUAGUGGAUCCCCCGGCGCCCGGCGGCUCGAGCCCGGGUAAGUGUGAAUAGUCUGCAUGCCGCCGGGCGCCAUGCCUGCAGGUCGACUCUAGAAAACAUG
[2]
  binding signal: 2.67 log2 enrichment (interaction score)
[3]
  binding signal: 1.41 log2 enrichment (interaction score)
[18]
  binding signal: 3.25 log2 enrichment (interaction score)
[19]
  binding signal: 3.23 log2 enrichment (interaction score)

## GGCUAGAACUAGUGGAUCCCCCGGCGCCCGGCGGCUCGAGCCCGGGUAAGUGUAAAUCGUCUGCAUGCCGCCGGGCGCCAUGCCUGCAGGUCGACUCUAGAAAACAUG
[4]
  binding signal: 3.6 log2 enrichment (interaction score)
[17]
  binding signal: 3.89 log2 enrichment (interaction score)

## GGCUAGAACUAGUGGAUCCCCCGGCGCCCGGCGGCUCGAGCCCGGGUAAGUGUAAUUAGUCUGCAUGCCGCCGGGCGCCAUGCCUGCAGGUCGACUCUAGAAAACAUG
[14]
  binding signal: 2.85 log2 enrichment (interaction score)
[20]
  binding signal: 3.67 log2 enrichment (interaction score)

## GGCUAGAACUAGUGGAUCCCCCGGCGCCCGGCGGCUCGAGCCCGGGUAAGUGUAAGUAGUCUGCAUGCCGCCGGGCGCCAUGCCUGCAGGUCGACUCUAGAAAACAUG
[14]
  binding signal: 2.09 log2 enrichment (interaction score)
